# From the supplement of paper PMC8728848
# This is one part of a sample in which the strongest signals are shown more often than they occur.
# Assays:
# Test in all cases: glycan array binding signal (z-score within array); higher = stronger binding
# Details in all cases: glycan notation: IUPAC condensed, linker removed
# Gal(b1-4)GlcNAc = tested on: Gal(b1-4)GlcNAc
# Outline: (§1)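 Glycan array data were curated from 3228 arrays in the Consortium for Functional Glycomics database and kept only where the protein sequence was available. Glycan names were converted to IUPAC-condensed notation, and columns mapping to the same glycan were averaged. The binding signal is a within-array Z-score, averaged across arrays of the same protein sequence at different concentrations or buffers and across linkers. Negative Z-scores can be read as non-binding.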
# Gal3S(b1-3)GalNAc = tested on: Gal3S(b1-3)GalNAc
# Outline: as §1
# [1] = tested on: Gal3S(b1-4)[Fuc(a1-3)]Glc6S
# Outline: as §1
# Gal(b1-4)Glc = tested on: Gal(b1-4)Glc
# Outline: as §1
# Gal3S(b1-4)Glc = tested on: Gal3S(b1-4)Glc
# Outline: as §1
# Gal(b1-6)Gal = tested on: Gal(b1-6)Gal
# Outline: as §1
# Gal3S(b1-3)GlcNAc = tested on: Gal3S(b1-3)GlcNAc
# Outline: as §1
# [2] = tested on: Gal3S(b1-3)[Fuc(a1-4)]GlcNAc
# Outline: as §1
# Gal3S(b1-4)GlcNAc = tested on: Gal3S(b1-4)GlcNAc
# Outline: as §1
# [3] = tested on: Gal3S(b1-4)[Fuc(a1-3)]GlcNAc
# Outline: as §1
substance,measurement,setting,value
"SpGH101 (Streptococcus pneumoniae), Q8DR60",glycan array binding signal (z-score),Gal(b1-4)GlcNAc,-0.157
same,glycan array binding signal (z-score),Gal3S(b1-3)GalNAc,5.02
same,glycan array binding signal (z-score),[1],0.164
LcI (Legionella pneumophila),glycan array binding signal (z-score),Gal(b1-4)Glc,0.081
same,glycan array binding signal (z-score),Gal3S(b1-4)Glc,3.4
"Wza (Escherichia coli), P0A930",glycan array binding signal (z-score),Gal(b1-6)Gal,-0.876
same,glycan array binding signal (z-score),Gal3S(b1-3)GlcNAc,0.986
"BambL (Burhholderia ambifaria), Q0B4G1",glycan array binding signal (z-score),[2],0.713
"SiiE (Salmonella typhimurium), A0A0H3NVH0",glycan array binding signal (z-score),[2],-0.012
AgI/IIC123-GFP (Streptococcus mutans),glycan array binding signal (z-score),Gal3S(b1-4)GlcNAc,-0.345
same,glycan array binding signal (z-score),[3],0.852
